The values below come from PubChem BioAssay (NCATS).

Structures are written as SMILES. Results filed as inconclusive are left out. A call without a number means that no potency is given here. Calls of active or inactive are those of the source. Calls come from the whole dose curve; as a rule, active = well fitted curve in the direction sought with a large enough effect; inconclusive = small, poorly fitted or top-dose-only effect, or another doubt; inactive = no such curve, though single readings can be large; an effect the other way counts as inactive or inconclusive.

Assay [1] deals with Zika virus NS2B-NS3 protease. Put plainly: Primary screen GU AMC qHTS for Zika virus inhibitors (AID 1347154). Note: nearly all actives have a fitted effect of over 70% in size. In outline:
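Unlinked Zika NS2B hydrophilic domain–NS3 protease complex at 25 nM in 10 mM Tris-HCl pH 8.0, 0.01% Tween 20, with an AMC peptide substrate. Fluorescence change (340/450 nm) over 15 min at room temperature, normalized to controls, fitted to 4-parameter Hill.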

Assay [2] is described as follows: qHTS to identify inhibitors of the type 1 interferon - major histocompatibility complex class I in skeletal muscle: primary screen against the NCATS Pharmaceutical Collection (AID 1347407).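 Note: luminescence of HiBiT knocked into endogenous HLA-B as interferon-induced MHC class I level.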 A digest of the protocol: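 Cells were seeded with 4 ng/ml IFN-beta, incubated 1 h, then dosed with compounds over eight 1:5 steps up to 46 uM final. After 24 h at 37 C, HiBiT lytic reagent was added and luminescence read after 10 min lysis in the dark.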

In assay [3] the test system is Zika virus NS2B-NS3 protease (unlinked complex). The assay can be described thus: Primary screen GU Rhodamine qHTS for Zika virus inhibitors: Unlinked NS2B-NS3 protease assay (AID 1347159). Note: nearly all actives have a fitted effect of over 60% in size. A digest of the protocol:
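Unlinked NS2B/NS3, 25 nM; Rhod110 peptide, 1.5 microM; compounds, up to 114 microM. Reaction run 15 min at RT in 10 mM Tris-HCl pH 8.0, 0.01% Tween 20; kinetic fluorescence change fitted with a 4-parameter Hill model.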

The subject of assay [4] is Zika virus NS2B-NS3 protease (linked construct). The assay can be described thus: Primary screen NINDS Rhodamine qHTS for Zika virus inhibitors (AID 1347160). Note: nearly all actives have a fitted effect of over 55% in size. As to conditions: outcome: dose series up to 57.1 µM unless noted. A digest of the protocol:
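Single-chain NS2B-NS3 protease, 25 nM, pH 8.0; compounds preincubated 15 min. Activity: Rhodamine110 release from 1.5 microM substrate over 15 min, room temperature, data fitted to 4-parameter Hill.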

For the compound `O=C1c2ccccc2CCc2ccccc21`, the Potency entry in assay [1] and in assay [2] was “inactive” throughout.

As to `CC(=O)[C@H]1CC[C@H]2[C@@H]3C=CC4=CC(=O)CC[C@@]4(C)[C@@H]3CC[C@]12C`, the Potency entry in assay [1], in assay [3] and in assay [2] was “inactive” in each case. The compound was called inactive in assay [4].

Consider `O=C(O)Cc1ccccc1Oc1ccc(Cl)cc1Cl`, for which the Potency entry in assay [1], in assay [3] and in assay [2] was “inactive” in each case. For the same compound, the compound was classed as inactive in assay [4].

In the case of `CCCN(CCC)C(=O)C(CCC(=O)OCCCN1CCN(CCOC(=O)Cc2c(C)n(C(=O)c3ccc(Cl)cc3)c3ccc(OC)cc23)CC1)NC(=O)c1ccccc1` (stereo not drawn), the Potency result in assay [1] and in assay [2] was “inactive” in each case. The compound was called inactive in assay [4].

Regarding `CN1CCC(N(Cc2cccs2)c2ccccc2)CC1`, the Potency entry in assay [1], in assay [3] and in assay [2] was “inactive” in each case. Moreover, the compound was classed as inactive in assay [4].

As to `C=CC[N+]1([C@H]2C[C@H]3[C@@H]4CC[C@H]5C[C@H](OC(C)=O)[C@@H](N6CCCCC6)C[C@]5(C)[C@H]4CC[C@]3(C)[C@H]2OC(=O)CC)CCCCC1`, the Potency result in assay [1], in assay [3] and in assay [2] was “inactive” each time. Further, in assay [4], the result was inactive.

Turning to `OCc1cccnc1`, the Potency result in assay [1] and in assay [2] was “inactive” each time.

In the case of `CC(C(O)c1ccccc1)N(C)CCOC(c1ccccc1)c1ccccc1` (stereo not drawn), the Potency entry in assay [1] was “inactive”. In addition, in assay [4], the compound was called inactive.

On to `OC(CCCN1CCCCC1)(c1ccccc1)c1ccccc1`, for which the Potency entry in assay [1] and in assay [2] was “inactive” in each case.

In the case of `C[N+]1(CC2COC(c3ccccc3)(c3ccccc3)O2)CCCCC1` (stereo not drawn), the Potency result in assay [1] and in assay [2] was “inactive” each time. For the same compound, the outcome in assay [4] is “inactive [at 33.1 µM]”.

In the case of `Nc1ncnc2nc[nH]c12`, the Potency result in assay [1] and in assay [2] was “inactive” in each case.

In the case of `CC(C)CCCC(C)NCCC(C)C` (stereo not drawn), the Potency entry in assay [1] and in assay [2] was “inactive” throughout.

Consider `CCC(C(=O)NC(=O)NC(C)=O)c1ccccc1` (stereo not drawn), for which the Potency entry in assay [1], in assay [3] and in assay [2] was “inactive” each time. Further, in assay [4], the call was inactive.

Turning to `CC[N+]1(CC)CCC(=C(c2ccccc2)c2ccccc2)C1C` (stereo not drawn), the Potency result in assay [1] and in assay [2] was “inactive” throughout. Besides, the outcome in assay [4] was inactive.

With `CCN1CCN(c2cc(-c3ccc(F)cc3)c3c(n2)CCCCCC3)CC1`, the Potency result in assay [1], in assay [3] and in assay [2] was “inactive” each time. In addition, in assay [4], the compound was called inactive.

As for `CC(C)(C)C(=O)OCOC(=O)C1N2C(=O)CC2S(=O)(=O)C1(C)C` (stereo not drawn), the Potency entry in assay [1] and in assay [2] was “inactive” in each case.

Take `CN(CC1(C)CCCO1)S(=O)(=O)c1ccc(Cl)c(S(N)(=O)=O)c1` (stereo not drawn): the Potency result in assay [1] and in assay [2] was “inactive” in each case. The outcome in assay [4] was inactive.

For `CO/N=C(/C(=O)N[C@@H]1C(=O)N2C(C(=O)O)=C(Cn3nnc(C)n3)CS[C@H]12)c1csc(N)n1`, the Potency entry in assay [1], in assay [3] and in assay [2] was “inactive” in each case. Moreover, the outcome in assay [4] was inactive.

Turning to `C[C@H](CN1CCCC1)C(=O)c1ccc(C(F)(F)F)cc1`, the Potency entry in assay [1] and in assay [2] was “inactive” each time. In assay [4], the result was inactive.

As for `CC(C(=O)O)c1ccc(/C=C2\CCCCC2=O)cc1` (stereo not drawn), the Potency entry in assay [1], in assay [3] and in assay [2] was “inactive” in each case. For the same compound, the result in assay [4] was inactive.

`CNC[C@H](O)[C@@H](O)[C@H](O)[C@H](O)CO`: the Potency entry in assay [1] and in assay [2] was “inactive” each time.

Consider `C=CCOc1cc(Cl)ccc1C(=O)NCCN(CC)CC`, for which the Potency result in assay [1], in assay [3] and in assay [2] was “inactive” each time. In addition, the outcome in assay [4] was inactive.

For the compound `CC(=O)O[C@H]1CC[C@@]2(C)C(=CC[C@@H]3[C@@H]2CC[C@]2(C)C(C(C)=O)=CC[C@@H]32)C1`, the Potency entry in assay [1] and in assay [2] was “inactive” in each case.

Turning to `CCOc1c(N2CCOCC2)cnn(C)c1=O`, the Potency result in assay [1] and in assay [2] was “inactive” throughout.

For `COc1cc(NS(=O)(=O)c2ccc(N)cc2)nc(C)n1`, the Potency entry in assay [1] and in assay [2] was “inactive” in each case. Moreover, the compound was called inactive in assay [4].

In the case of `CC(=O)N[C@@H](CCC(N)=O)C(=O)O`, the Potency entry in assay [1] and in assay [2] was “inactive” each time.

Regarding `Cc1cccc(N(C)C(=S)Oc2ccc3c(c2)CCC3)c1`, the Potency entry in assay [1], in assay [3] and in assay [2] was “inactive” in each case. Further, in assay [4], the outcome was inactive.

Consider `CCNC(=O)NCCCOc1cccc(CN2CCCCC2)c1`, for which the Potency entry in assay [1] and in assay [2] was “inactive” throughout. Also, the call in assay [4] was inactive.

`CN1[C@@H]2CC[C@H]1CC(NC(=O)n1c(=O)[nH]c3ccccc31)C2` (stereo partly drawn): the Potency entry in assay [1] and in assay [2] was “inactive” throughout. Further, in assay [4], the call was inactive.

Consider `O=C(NN1CCCC1)NS(=O)(=O)c1ccc(Cl)cc1`, for which the Potency entry in assay [1] and in assay [2] was “inactive” in each case. Further, the result in assay [4] was inactive.

In the case of `CC(C)C[C@@H]1[C@H](c2ccccc2)OC(=O)N1CCCN1CCCCCC1`, the Potency result in assay [1] and in assay [2] was “inactive” throughout.

As for `CC(C)(C)c1nnc(NS(=O)(=O)c2ccccc2)s1`, the Potency entry in assay [1], in assay [3] and in assay [2] was “inactive” each time. In addition, in assay [4], the call was inactive.

With `Cc1cc(O)c(C)c(C)c1O`, the Potency entry in assay [1] and in assay [2] was “inactive” each time.

Consider `O=C(O)C(=O)Nc1cccc(-c2nn[nH]n2)c1`, for which the Potency result in assay [1] and in assay [2] was “inactive” throughout.

As to `O=C(O)Cn1c(=O)n(Cc2ccc(Br)cc2F)c(=O)c2ccc(Cl)cc21`, the Potency entry in assay [1] and in assay [2] was “inactive” throughout.

Regarding `CC(=O)c1ccc(O)c(C(N)=O)c1`, the Potency result in assay [1] and in assay [2] was “inactive” each time.

`C#Cc1ccc(-c2ccccc2F)cc1`: the Potency result in assay [1] and in assay [2] was “inactive” each time.

Take `NC(=O)NS(=O)(=O)c1ccc(Cl)cc1`: the Potency result in assay [1] and in assay [2] was “inactive” each time.

For `CCOC(=O)c1ccc(O)c(O)c1`, the Potency result in assay [1] and in assay [2] was “inactive” each time.

For `COC(=O)c1c(Cl)c(Cl)c(C(=O)OC)c(Cl)c1Cl`, the Potency entry in assay [1] and in assay [2] was “inactive” each time.

Regarding `CN1CCN(N)CC1`, the Potency result in assay [1] and in assay [2] was “inactive” each time.
